Assay outcomes as filed in PubChem.
This is a sample that favours compounds with a hit; in the whole collection about 11% have one here.
Pf growth 96h – P. falciparum growth inhibition at 96 hours. Potency, µM (series often up to 28.7 µM), for the others: top-dose activity change, negative = inhibition, usual class: inhibitors. 6.9% of 320,000 active. P. falciparum luciferase reporter growth, 96 h
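Two parasite generations (96 h, 37 C, 5% CO2) of compound exposure in infected erythrocytes (0.05% parasitemia, 2% hematocrit). Luciferase-reporter P. falciparum; decreased luminescence indicates inhibited growth, aimed at apicoplast-acting delayed death.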
AmpC no deterg – blocks E. coli AmpC beta-lactamase in detergent-free assay; AmpC nitrocefin hydrolysis, absorbance 480 nm, 0.0001% Triton; Potency, µM (highest dose often 57.1 µM), for inactives: top-dose activity change, negative = inhibition, usual class: inhibitors; 0.52% of 330,000 active; P00811; AID 485341;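 further: plate controls were no compound for no effect and no enzyme for full effect; nearly all actives have a fitted effect of over 20% in size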
Target sequence (P00811 whole entry, looked up): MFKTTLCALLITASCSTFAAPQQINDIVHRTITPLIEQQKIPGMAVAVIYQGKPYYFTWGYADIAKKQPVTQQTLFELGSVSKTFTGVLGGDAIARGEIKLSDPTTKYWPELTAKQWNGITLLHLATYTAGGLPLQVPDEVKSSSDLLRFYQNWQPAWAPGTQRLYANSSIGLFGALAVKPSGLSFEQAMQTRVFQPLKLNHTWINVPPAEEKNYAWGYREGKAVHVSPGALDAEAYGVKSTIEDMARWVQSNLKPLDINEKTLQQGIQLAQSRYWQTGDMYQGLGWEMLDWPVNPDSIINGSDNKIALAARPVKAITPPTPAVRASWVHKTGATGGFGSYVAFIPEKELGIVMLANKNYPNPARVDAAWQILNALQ
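AmpC (5.3 nM in the dispensed reagent) in 20 mM phosphate pH 7.0 with 0.01% (detergent screen) or 0.0001% Triton X-100 was preincubated with compounds for 15 min at room temperature. Nitrocefin was then added from an 800 uM solution, and hydrolysis was followed at 480 nm.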
Pf growth 48h – P. falciparum growth inhibition at 48 hours (one generation) | P. falciparum luciferase growth in erythrocytes, 48 h | Potency, µM (highest dose often 28.7 µM), for the others: at the highest dose activity change, negative = inhibition, usual class: inhibitors | 5.9% of 310,000 active | AID 504832
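Cell-based growth assay: transgenic P. falciparum expressing firefly luciferase, cultured in red cells within RPMI 1640 containing 0.5% w/v Albumax, 24 mM bicarbonate and gentamycin. A drop in luciferase activity indicates inhibition.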
AMA1-RON2 inh – inhibitors of Plasmodium falciparum AMA1-RON2 interaction; AlphaScreen AMA1-biotinylated RON2 peptide binding; Potency, µM (doses to about 58.2 µM), inactives show at the highest dose activity change, negative = inhibition, usual class: inhibitors; 0.2% of 360,000 active;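 further: 0% = vehicle wells and -100% = peptide control; nearly all actives have a fitted effect of over 45% in size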
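AMA1 (3D7) with his tag at 25 nM final met compounds first, then biotinylated RON2 peptide at 25 nM; detection used donor plus acceptor beads, 10 µg/mL apiece, read by AlphaScreen after 30 min at room temperature.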
AmpC detergent – blocks E. coli AmpC beta-lactamase in detergent assay. P00811. AmpC hydrolysis of nitrocefin, absorbance 480 nm, 0.01% Triton. Potency, µM (doses to about 114 µM), inactives show at the highest dose activity change, negative = inhibition, actives largely listed as inhibitors. 0.041% of 370,000 active. AID 485294;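 further: 0% = no-compound wells and -100% = no-enzyme wells; nearly all actives have a fitted effect of over 25% in size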
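20 mM phosphate pH 7.0 + 0.01% (detergent screen) or 0.0001% Triton X-100; 5.3 nM AmpC reagent; cpd preinc 15 min RT; nitrocefin (800 uM stock) to start; A480 q20 s × 4 min; Activity was normalised to no-enzyme and no-compound control wells.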
HCV inhibitor – blocks hepatitis C virus; Huh7.5.1 HCVcc-Cre infection, luciferase reporter, 44 h; Potency, µM (titrated, usually from 41.8 µM), for inactives: top-dose activity change, negative = inhibition, hits mostly inhibitors; 3.4% of 340,000 active; AID 651820
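1,000 cells/well; 4 h culture; + compound; + HCVcc-Cre (~0.5 moi); 44 h; luciferase substrate, RT 15 min; read 15 sec.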
Starred values were filed as active, the others as inactive; ? = inconclusive; . = not tested or not shown; [ ] = remark or other dose. The call rests on the fitted dose curve; in most records, active means well fitted curve in the direction sought with a large enough effect; inconclusive means small, poorly fitted or top-dose-only effect, or another doubt; inactive means no such curve, though single readings can be large; an effect the other way counts as inactive or inconclusive. Unless noted, on the % scale 0 is the no-effect control and ±100 the full control effect; potency means the concentration at half of the fitted maximal effect.

SMILES	Pf growth 96h	AmpC no deterg	Pf growth 48h	AMA1-RON2 inh	AmpC detergent	HCV inhibitor
CCN1CCS/C1=C/C=C/C1=[N+](CC)CCS1	0.66µM*	-11%	0.74µM*	-9%[11.6 µM]	-1%	.
COc1cccc(C2=NOC(C(=O)NCc3ccccc3)C2)c1 (centres undefined)	4.1µM*	-2%	-2%	-5%	-4%	26%
Cc1ccc(NC(=O)CSCC(=O)Nc2cc(C(F)(F)F)ccc2N2CCOCC2)cc1	?	?	?	-15%	-12%	-12%[8.37 µM]
CCCC(O)c1nc2ccccc2n1Cc1ccccc1OC (centres undefined)	.	.	.	.	-3%	.
CCc1nnc2c3ccccc3nc(Nc3ccc(F)c(Cl)c3)n12	.	.	.	.	9%	.
CCCC(C(=O)NC1CCCC1)N(Cc1ccc2c(c1)OCO2)C(=O)c1snc(C(N)=O)c1N (centres undefined)	9.3µM*	3%	.	4%	?	-14%
CCCOc1ccccc1C(=O)Nc1ccc(S(=O)(=O)N2CCN(C)CC2)cc1	-22%	190%	?	-12%	7%	22µM*
COc1cc(CN2CCC(CO)(CCOc3ccccc3)CC2)cc(OC)c1	12µM*	50%	12µM*	9%	5%	-22%
COc1ccc2[nH]c(=O)c(CN(Cc3ccc(C)cc3)Cc3nnnn3CC3CCCO3)cc2c1 (centres undefined)	8.3µM*	0%	?	2%	?	6%
O=C(CNC1=NCCC1)c1ccc(Cl)cc1	12µM*	-16%	?	0%	?	-16%
CCOC(=O)C1=C(c2ccccc2)NC(SCC(=O)NC2CCCCC2)=C(C#N)C1c1ccco1 (centres undefined)	16%	-46%	12µM*	-2%	?	?
Cc1ccc(S(=O)(=O)N2CCCCC2)cc1C(=O)N(CCc1ccccc1)Cc1ccccc1	9.3µM*	-1%	13µM*	-15%	-12%	?
COc1cccc(NC(=O)CCN2CCN(c3ccccc3)CC2)c1	.	.	.	.	20%	.
CCOC(=O)Cn1c(=O)n(CC2CCCO2)c2nc(-c3c(F)cccc3Cl)nc(C(N)=O)c21 (centres undefined)	.	.	.	.	10%	.
O=C(CS(=O)Cc1ccco1)NCC=CCOc1cc(CN2CCCCC2)ccn1 (centres undefined)	-22%	.	-11%	.	.	.
CCOc1ccc2nc(C)cc(Nc3ccccc3OCC)c2c1	.	.	.	.	10%	.
COC(=O)c1cc2c(C)nn(-c3ccccc3)c2s1	?	-10%	38%	7%	-9%	6.3µM*
NC(=O)NOCc1ccc(Cl)cc1Cl	18%	-4%	28%	24%	-1%	10%
O=C(NC1(C(F)(F)F)Oc2ccc(Cl)cc2O1)N1CCC2(CC1)OCCO2 (centres undefined)	1.9µM*	-23%	.	24%	5%	?
O=C(Cn1cc2c(n1)CCCC2)Nc1cc(C(F)(F)F)ccc1Cl	.	.	.	.	-6%	.
Cc1ccccc1N1C(=O)C(Cl)=C(N2CCOCC2)C1=O	10%	-1%	-3%	-5%	4%	-3%
COc1ccc(-n2c(C)nc3c(cnn3-c3ccc(C)c(C)c3)c2=O)cc1Cl	.	.	.	.	0%	.
COc1ccc(CNC(=O)CCc2c(C)nc3c4cccnc4nn3c2C)cc1	.	.	.	.	13%	.
CC(C)OC(=O)CSc1nc(N2CCOCC2)c2c(c1C#N)CC(C)(C)OC2	?	89%	4.7µM*	-5%	-14%	-21%
CCC(=O)NC(c1ccccc1Cl)c1c(O)ccc2ccccc12 (centres undefined)	-20%	-57%	10µM*	5%	-10%	-1%
SMILES	Pf growth 96h	AmpC no deterg	Pf growth 48h	AMA1-RON2 inh	AmpC detergent	HCV inhibitor
COc1ccc(C(NC(=O)C(C)C)c2c(O)ccc3ccccc23)cc1 (centres undefined)	-1%	-12%	?	-5%	?	-27%
COc1cc(NC(=O)C2Cc3ccccc3CN2S(C)(=O)=O)cc(OC)c1 (centres undefined)	1.9µM*	-14%	0%	11%	-15%	-2%
COC(=O)CCN(C(=O)C1CCN(S(=O)(=O)c2c(C)noc2/C=C/c2ccccc2F)CC1)c1ccccc1	.	.	.	.	-7%	.
CCCCN(C)CCNC(=O)c1c[nH]c2ccc(S(=O)(=O)N(CC)CC)cc2c1=O	-19%	-13%	3.7µM*	-1%	-6%	9%
CC1CN(C)CCC1OC(=O)c1ccccc1 (centres undefined)	2.1µM*	-1%	10%	5%	?	-3%
CCOc1ncccc1C(=O)N(C)CC(=O)Nc1ccc(C)cc1	25%	-13%	10%	4%[11.6 µM]	-2%	-11%
O=C(CSc1nnc(CCCN2C(=O)c3cccc4cccc(c34)C2=O)n1-c1ccccc1)N1CCCCC1	?	212%	12µM*	2%	6%	-1%
COc1cc(/C=C(\C#N)c2nn(CCO)c(N)c2C#N)cc(OC)c1OC	-15%	-9%	7.4µM*	1%	7%	?
COc1ccc(-n2ncc(C(=O)N3CCc4ccccc4C3)c2C2CCN(C(=O)OC(C)(C)C)CC2)cc1	.	.	.	.	13%	.
CNC(=S)N(CCc1c(C)[nH]c2ccc(OC)cc12)Cc1cc(OC)c(OC)c(OC)c1	15µM*	96%	10µM*	-12%	?	?
O=C(Nc1cc(Cl)ccc1N1CCOCC1)c1ccc2c(c1)OCO2	.	.	.	-3%	.	.
Cc1ccc(NC(=S)NCc2ccco2)c(C)c1	-26%	-27%	-13%	-10%	4%	-10%
